According to PubChem BioAssay (Tox21):
Records with an inconclusive call do not appear. Where a call stands in place of a potency, no number is given. Active and inactive are the calls of the source. The call rests on the fitted dose curve; in most records, active means well fitted cell-killing curve with a large enough effect in the repeat runs; inconclusive means weak or mixed curves, or effect the other way; inactive means flat fitted curve, though single readings scatter.

What was measured:
[1] = cAMP Responsive Elements (CRE) small molecule antagonists, cell-based qHTS assay: qHTS cell viability counter screen (AID 2060913); further: nearly all actives have a fitted effect of over 40% in size
Method in brief: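 CRE-bla HEK293T cells (2,000/well, 18 h) given compound plus NKH477 0.25 uM final for 3 h at 37C; viability counter-screen by CellTiter-Glo luminescence in same wells after 30 min.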

[2] = cAMP Responsive Elements (CRE) small molecule agonists, cell-based qHTS assay: qHTS cell viability counter screen (AID 2060914);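 further: viability read after 3 h of compound exposure; nearly all actives have a fitted effect of over 50% in size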
Method in brief: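 Cells are seeded and incubated 18 h, treated with compounds in DMSO for 3 h, read for the bla reporter, then given CellTiter-Glo; luminescence is measured after 30 min at room temperature.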

Row | SMILES | Potency [1] | Potency [2]
1 | C=C(C)C(=O)OC(C)C | inactive | inactive
2 | CCOC(=O)C(C)Oc1ccc(Oc2nc3ccc(Cl)cc3o2)cc1 (configuration not stated) | inactive | inactive
3 | OCCO | inactive | inactive
4 | Clc1nc(Cl)c(Cl)c(Cl)c1Cl | inactive | inactive
5 | COC(=O)C1=C(C)NC(C)=C(C(=O)OCC(C)=O)C1c1ccccc1[N+](=O)[O-] (configuration not stated) | inactive | inactive
6 | CCN(CC)C(C)=O | inactive | inactive
7 | O=C1OC(=O)c2cccc3cccc1c23 | inactive | inactive
8 | COC(=O)c1ccccc1 | inactive | inactive
9 | C=CCCCCCCCCO | inactive | inactive
10 | CCCCC(CC)CCC(CC(C)C)OS(=O)(=O)O (configuration not stated) | inactive | inactive
11 | CCc1cccc(N(C)C(N)=Nc2cccc3ccccc23)c1 | inactive | inactive
